Conditions in all cases: mRNA level, 48 h; actives raise or lower the signal
Read-out in test [1]: growth arrest and DNA damage 45 (GADD45G), GADD45G (gene 10912)
Description: LTEA_HepaRG_GADD45G: Life Technologies and Expression Analysis (LTEA) Assay for growth arrest and DNA damage 45 (GADD45G) using HepaRG (AID 2283499). An outline of the steps: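 GADD45G transcript level by qRT-PCR (housekeeping-normalized: ACTB, GAPDH, POLR2A) after 48 h chemical treatment of a single HepaRG lot in serum-free induction medium; eight-point half-log series up to 100 uM in 0.5% DMSO, duplicates, up- or down-regulation scored.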

Read-out in test [2]: Glutamate-cysteine ligase regulatory (GCLM), GCLM (gene 2730)
Kind of test: LTEA_HepaRG_GCLM: Life Technologies and Expression Analysis (LTEA) Assay for Glutamate-cysteine ligase regulatory (GCLM) using HepaRG (AID 2283500). An outline of the steps: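 In this multiplexed HepaRG gene-expression assay, GCLM mRNA change after 48 h treatment (8 concentrations, max 100 uM) was scored against DMSO by bidirectional curve fitting.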

Read-out in test [3]: Glutathione S-transferase M3 (GSTM3), GSTM3 (gene 2947)
Description: LTEA_HepaRG_GSTM3: Life Technologies and Expression Analysis (LTEA) Assay for Glutathione S-transferase M3 (GSTM3) using HepaRG (AID 2283501). The method in brief: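 GSTM3 transcript levels came from Fluidigm TaqMan qRT-PCR normalized to three housekeeping genes, fitted in both directions against DMSO. HepaRG cultures received chemicals for 48 h in serum-free induction medium (0.5% DMSO), 8 half-log concentrations up to 100 uM, duplicate.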

Read-out in test [4]: Heat shock 70 kDa protein 1 (HSPA1A), gene 3303
Description: LTEA_HepaRG_HSPA1A: Life Technologies and Expression Analysis (LTEA) Assay for Heat shock 70 kDa protein 1 (HSPA1A) using HepaRG (AID 2283502). The method in brief: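 An oxidative-stress marker readout: HepaRG cells treated 48 h in duplicate with an eight-point series (highest 100 uM) had HSPA1A mRNA quantified by TaqMan qRT-PCR. Activity was fitted in both directions using 0.5% DMSO as baseline.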

Read-out in test [5]: Hypoxia-inducible factor 1-alpha (Homo sapiens) (UniProt Q16665)
Description: LTEA_HepaRG_HIF1A: Life Technologies and Expression Analysis (LTEA) Assay for Hypoxia-inducible factor 1 (HIF1A) Trancription factor using HepaRG (AID 2283503). The method in brief: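 Gain- or loss-of-signal HIF1A mRNA changes are fitted against a DMSO baseline. HepaRG cultures receive eight concentrations, highest 100 uM, for 48 h in serum-free induction medium with 0.5% DMSO.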

Read-out in the next test: HGF (gene 3082)
Kind of test: LTEA_HepaRG_HGF: Life Technologies and Expression Analysis (LTEA) Assay for Hepatocyte Growth Facto (HGF) using HepaRG (AID 2283505). An outline of the steps:
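HGF transcript was quantified by TaqMan qRT-PCR against three housekeeping genes after 48 h treatment of HepaRG cells. Exposure ran in duplicate over eight half-log steps topping at 100 uM in 0.5% DMSO vehicle.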

Read-out in test [6]: Insulin Like Growth Factor 1 (IGF1), IGF1 (gene 3479)
Description: LTEA_HepaRG_IGF1: Life Technologies and Expression Analysis (LTEA) Assay for Insulin Like Growth Factor 1 (IGF1) using HepaRG (AID 2283506). An outline of the steps: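 Endpoint: IGF1 mRNA change by qRT-PCR, housekeeping-normalized, fitted bidirectionally relative to 0.5% DMSO vehicle. Human HepaRG cells were treated 48 h in serum-free induction medium, eight half-log concentrations topping at 100 uM.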

Read-out in test [7]: Intercellular Adhesion Molecule 1 (ICAM1), ICAM1 (gene 3383)
Description: LTEA_HepaRG_ICAM1: Life Technologies and Expression Analysis (LTEA) Assay for Intercellular Adhesion Molecule 1 (ICAM1) using HepaRG (AID 2283507). The method in brief:
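ICAM1 transcript levels measured by qRT-PCR, normalized to three housekeeping genes (ACTB, GAPDH, POLR2A), after 48 h chemical exposure of HepaRG cells. Duplicate eight-point half-log series from 100 uM in 0.5% DMSO; gain or loss fitted against vehicle.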

Read-out in test [8]: Insulin-like growth factor-binding protein 1 (IGFBP1), IGFBP1 (gene 3484)
Kind of test: LTEA_HepaRG_IGFBP1: Life Technologies and Expression Analysis (LTEA) Assay for Insulin-like growth factor-binding protein 1 (IGFBP1) using HepaRG (AID 2283508). An outline of the steps: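 Read-out is qRT-PCR transcript level normalized to three housekeeping genes, fitted in both directions against 0.5% DMSO. Differentiated HepaRG cells received eight half-log concentrations (top 100 uM) in duplicate for 48 h in serum-free induction medium.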

Read-out in test [9]: Interleukin 6 (IL6), IL6 (gene 3569)
Kind of test: LTEA_HepaRG_IL6: Life Technologies and Expression Analysis (LTEA) Assay for Interleukin 6 (IL6) using HepaRG (AID 2283509). The method in brief: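 Changes in IL6 mRNA, up or down relative to 0.5% DMSO controls, were derived from concentration-response curves in human HepaRG cells treated for 48 h at up to 100 uM, with ACTB, GAPDH and POLR2A as normalizers.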

Read-out in test [10]: Interleukin 6 Receptor (IL6R), IL6R (gene 3570)
Kind of test: LTEA_HepaRG_IL6R: Life Technologies and Expression Analysis (LTEA) Assay for Interleukin 6 Receptor (IL6R) using HepaRG (AID 2283510).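 On AC50: differentiated human HepaRG liver cells in serum-free induction medium.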 An outline of the steps:
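In this HepaRG screen, test chemicals act on cells for 48 h at up to 100 uM (eight half-log points, duplicate wells). IL6R expression is quantified by qRT-PCR after normalization to ACTB, GAPDH and POLR2A, with DMSO as baseline.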

Read-out in test [11]: Potassium channel subfamily K member 1 (KCNK1), KCNK1 (gene 3775)
Description: LTEA_HepaRG_KCNK1: Life Technologies and Expression Analysis (LTEA) Assay for Potassium channel subfamily K member 1 (KCNK1) using HepaRG (AID 2283511). An outline of the steps: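 Human HepaRG cultures receive test chemicals for 48 h in 0.5% DMSO, top concentration 100 uM with half-log dilutions. Induction or suppression of KCNK1 mRNA relative to DMSO is derived by bidirectional fitting of qRT-PCR data.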

Read-out in test [12]: Keratin 19 (KRT19), KRT19 (gene 3880)
Kind of test: LTEA_HepaRG_KRT19: Life Technologies and Expression Analysis (LTEA) Assay for Keratin 19 (KRT19) using HepaRG (AID 2283512). An outline of the steps:
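KRT19 transcript measured by TaqMan qRT-PCR, referenced to three housekeeping genes, after HepaRG cells received test chemicals for 48 h. Eight half-log concentrations, top 100 uM, 0.5% DMSO vehicle; increases and decreases both fitted.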

Read-out in test [13]: JUN Transcription Factor, JUN (gene 3725)
Description: LTEA_HepaRG_JUN: Life Technologies and Expression Analysis (LTEA) Assay for JUN Transcription Factor using HepaRG (AID 2283513). An outline of the steps: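 Gene-expression endpoint: JUN mRNA (qRT-PCR, normalized to three reference genes) in HepaRG cultures treated 48 h with chemicals, duplicate wells, 100 uM maximum with half-log dilutions; bidirectional fitting relative to 0.5% DMSO.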

Read-out in test [14]: Lipase C (LIPC), LIPC (gene 3990)
Description: LTEA_HepaRG_LIPC: Life Technologies and Expression Analysis (LTEA) Assay for Lipase C (LIPC) using HepaRG (AID 2283514). The method in brief: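 In this multiplexed gene-expression screen, human HepaRG cultures received test chemicals for 48 h across eight concentrations with 100 uM highest, in duplicate. Values reflect LIPC mRNA induction or suppression versus DMSO vehicle, from normalized qRT-PCR.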

Read-out in test [15]: Lipoprotein lipase (LPL), LPL (gene 4023)
Description: LTEA_HepaRG_LPL: Life Technologies and Expression Analysis (LTEA) Assay for Lipoprotein lipase (LPL) using HepaRG (AID 2283515). An outline of the steps:
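Concentration-response testing used half-log steps from 100 uM in 0.5% DMSO on human HepaRG cells, 48 h, duplicate wells. Phenobarbital 1 mM served as induction control; LPL mRNA was normalized to ACTB, GAPDH, POLR2A.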

Read-out in test [16]: matrix metalloproteinase-10 (MMP10), MMP10 (gene 4319)
Description: LTEA_HepaRG_MMP10: Life Technologies and Expression Analysis (LTEA) Assay for matrix metalloproteinase-10 (MMP10) using HepaRG (AID 2283517). An outline of the steps:
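In differentiated HepaRG cultures kept in 0.5% DMSO, test chemicals act for 48 h over an eight-point range with a top dose of 100 uM. Expression is then quantified by TaqMan RT-PCR against ACTB, GAPDH and POLR2A.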

Read-out in the next test: MYC, MYC (gene 4609)
Kind of test: LTEA_HepaRG_MYC: Life Technologies and Expression Analysis (LTEA) Assay for MYC using HepaRG (AID 2283518). The method in brief:
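MYC transcript changes, up or down relative to 0.5% DMSO, from TaqMan qRT-PCR normalized to three housekeeping genes. Human HepaRG cultures received chemicals for 48 h at eight half-log concentrations up to 100 uM, in duplicate.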

Read-out in test [17]: MicroRNA 122 (MIR122), gene 406906
Kind of test: LTEA_HepaRG_MIR122: Life Technologies and Expression Analysis (LTEA) Assay for MicroRNA 122 (MIR122) using HepaRG (AID 2283516). Further: the transcript read is the microRNA miR-122. An outline of the steps:
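Changes in transcript abundance, up or down relative to 0.5% DMSO vehicle, were scored after 48 h chemical treatment of HepaRG cells (maximum 100 uM). Quantification used TaqMan qRT-PCR normalized to housekeeping genes.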

Read-out in test [18]: 3-Hydroxy-3-Methylglutaryl-CoA Synthase 2 (HMGCS2), HMGCS2 (gene 3158)
Description: LTEA_HepaRG_HMGCS2: Life Technologies and Expression Analysis (LTEA) Assay for 3-Hydroxy-3-Methylglutaryl-CoA Synthase 2 (HMGCS2) using HepaRG (AID 2283504). An outline of the steps: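 Readout is HMGCS2 transcript by qRT-PCR, housekeeping-normalised (ACTB/GAPDH/POLR2A) and fitted bidirectionally against 0.5% DMSO. Differentiated HepaRG cells received chemicals 48 h, duplicate wells, eight half-log concentrations topping at 100 uM.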

For four compounds, AC50 and outcome results are on record in PubChem BioAssay (EPA / NIEHS).

SMILES strings stand for the structures. The source made the active and inactive calls. How the source made its calls: active means hit-call score of the fitted dose curve at least 0.9, where 1 is the maximum; inactive means score below 0.9.

Sequence of Hypoxia-inducible factor 1-alpha (Homo sapiens) (Q16665 whole entry, looked up): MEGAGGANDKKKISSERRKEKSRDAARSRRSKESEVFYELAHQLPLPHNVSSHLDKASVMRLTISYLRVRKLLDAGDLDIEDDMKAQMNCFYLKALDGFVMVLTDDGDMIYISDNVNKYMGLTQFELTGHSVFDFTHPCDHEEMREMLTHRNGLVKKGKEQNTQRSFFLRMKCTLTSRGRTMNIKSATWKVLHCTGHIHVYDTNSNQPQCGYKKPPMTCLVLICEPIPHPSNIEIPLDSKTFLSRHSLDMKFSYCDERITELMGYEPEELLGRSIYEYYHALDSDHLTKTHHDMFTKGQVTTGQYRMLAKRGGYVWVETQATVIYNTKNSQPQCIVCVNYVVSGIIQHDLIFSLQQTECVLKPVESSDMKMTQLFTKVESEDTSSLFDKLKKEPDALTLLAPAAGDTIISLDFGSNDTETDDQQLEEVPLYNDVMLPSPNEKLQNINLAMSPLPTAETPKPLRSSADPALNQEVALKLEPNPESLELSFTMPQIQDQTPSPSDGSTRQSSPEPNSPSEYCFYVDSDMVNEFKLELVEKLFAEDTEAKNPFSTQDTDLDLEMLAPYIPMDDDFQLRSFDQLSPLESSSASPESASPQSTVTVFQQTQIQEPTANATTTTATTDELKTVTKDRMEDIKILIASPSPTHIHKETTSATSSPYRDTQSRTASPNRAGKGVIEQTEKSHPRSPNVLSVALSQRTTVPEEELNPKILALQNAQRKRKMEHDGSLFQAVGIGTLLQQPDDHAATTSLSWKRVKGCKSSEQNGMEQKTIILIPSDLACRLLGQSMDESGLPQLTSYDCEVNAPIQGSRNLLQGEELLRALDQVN

As to `CCCCOCCOCCOCc1cc2c(cc1CCC)OCO2`, the AC50 in test [1] is 4.83 µM (active); in [4], 7.35 µM (active); in test [6], 21.3 µM (active). Also, the compound was called inactive (in test [2]; in test [3]; in test [5]; with HGF (gene 3082); in test [7]; in test [8]). The compound was called inactive in test [9], in test [10], in test [11], in test [12], in [13] and in [14]. Moreover, the outcome in test [15] was “inactive”; in [16] it was “inactive”; with MYC, MYC (gene 4609) it was “inactive”.
With `CCOC(=O)COc1cc(-n2ncc(C(F)(F)F)c(C)c2=O)c(F)cc1Cl`, the compound was classed as inactive (in test [1]; in test [2]; in test [3]; in test [4]; in test [5]; in the test with HGF (gene 3082)). The outcome in [6], in [7], in test [8], in test [9], in test [10] and in [11] was inactive. In addition, the outcome in test [12] was “inactive”; in test [13], “inactive”; in [15] it was “inactive”; in test [17], “inactive”; in [16], “inactive”; in the test with MYC, MYC (gene 4609), “inactive”.
With `CCCCC(CC)CN1C(=O)C2C3C=CC(C3)C2C1=O` (configuration not stated), the AC50 was 50 µM (active) in test [1]; 50 µM (active) in [2]; 50 µM (active) in test [6]; 82.9 µM (active) in test [8]; 74.9 µM (active) in [9]; 58.4 µM (active) in [15]. Further, the result (in [3]; in test [4]; in [5]; with HGF (gene 3082); in test [7]; in [10]) was inactive. Besides, the outcome in test [11] was “inactive”; in test [12] it was “inactive”; in test [13], “inactive”; in test [17], “inactive”; in test [16], “inactive”; in the test with MYC, MYC (gene 4609), “inactive”.
Consider `CCOC(=O)NCCOc1ccc(Oc2ccccc2)cc1`, for which the AC50 in test [1] is 73.5 µM (active); in [2], 82.4 µM (active); in test [18] it was 77.1 µM (active); in [6], 89.5 µM (active); in [8], 73.1 µM (active); in [9], 77.9 µM (active). Besides, the concentration at half-maximal activity (AC50) in test [10] was 20.7 µM (active); in test [12] it was 89.8 µM (active); in [15], 81.6 µM (active); in test [16], 50 µM (active); with MYC, MYC (gene 4609) it was 79.9 µM (active). For the same compound, the compound was classed as inactive (in test [3]; in [4]; in [5]; in the test with HGF (gene 3082); in [7]; in test [11]). In addition, the result in [13] was inactive.

Broadly, the AC50 is the concentration at which the activity in the assay is half-maximal.
